AmpC no deterg: blocks E. coli AmpC beta-lactamase in detergent-free assay. P00811. AmpC nitrocefin hydrolysis, absorbance 480 nm, 0.0001% Triton. Potency, µM (series often up to 57.1 µM), hits mostly inhibitors. hit rate 0.52% among 330,000. AID 485341; also: nearly all actives have a fitted effect of over 20% in size
Target sequence (P00811 whole entry, looked up): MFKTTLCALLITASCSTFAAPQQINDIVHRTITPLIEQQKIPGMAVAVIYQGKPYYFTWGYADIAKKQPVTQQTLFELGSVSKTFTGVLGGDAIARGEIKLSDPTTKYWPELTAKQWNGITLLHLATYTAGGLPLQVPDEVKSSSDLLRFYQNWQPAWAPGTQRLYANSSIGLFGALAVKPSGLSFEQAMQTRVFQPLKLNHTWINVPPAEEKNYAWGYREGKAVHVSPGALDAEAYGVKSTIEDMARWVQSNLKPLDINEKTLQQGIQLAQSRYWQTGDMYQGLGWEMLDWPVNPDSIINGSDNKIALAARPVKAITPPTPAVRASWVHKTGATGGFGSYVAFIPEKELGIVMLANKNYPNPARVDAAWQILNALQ
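AmpC (5.3 nM in the dispensed reagent) in 20 mM phosphate pH 7.0 with 0.01% (detergent screen) or 0.0001% Triton X-100 was preincubated with compounds for 15 min at room temperature. Nitrocefin was then added from an 800 uM solution, and hydrolysis was followed at 480 nm.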
Pf growth 96h: inhibits malaria parasite growth, 96 h | P. falciparum luciferase reporter growth, 96 h | Potency, µM (doses to about 28.7 µM), most hits filed as inhibitors | hit rate 6.9% among 320,000
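Compounds incubated with erythrocytes infected by luciferase-expressing P. falciparum (2% hematocrit, 0.05% parasitemia final) for 96 hours, 37 C in 5% CO2. Growth inhibition scored as decreased luciferase luminescence.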
Pf growth 48h: P. falciparum growth inhibition at 48 hours (one generation) | P. falciparum luciferase growth in erythrocytes, 48 h | Potency, µM (titrated, usually from 28.7 µM), usual class: inhibitors | hit rate 5.9% among 310,000
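Luciferase-expressing P. falciparum in infected erythrocytes (2% hematocrit, 0.1% parasitemia final) in RPMI 1640/0.5% Albumax were exposed to compound for 48 hours at 37 C, 5% CO2; growth read as luminescence.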
SARS PLpro yeast: blocks SARS-CoV papain-like protease in a yeast assay; Potency, µM (doses to about 32.9 µM), hits mostly activators; hit rate 0.19% among 330,000; S. cerevisiae expressing SARS-CoV PLpro, growth rescue; AID 485353; calls by dose curve; also: nearly all actives have a fitted effect of over 55% in size
AmpC inh detg: inhibitors of E. coli AmpC beta-lactamase with detergent. P00811. AmpC hydrolysis of nitrocefin, absorbance 480 nm, 0.01% Triton. Potency, µM (series often up to 114 µM), most hits filed as inhibitors. hit rate 0.041% among 370,000; also: nearly all actives have a fitted effect of over 25% in size
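AmpC (5.3 nM in the dispensed reagent) in 20 mM phosphate pH 7.0 with 0.01% (detergent screen) or 0.0001% Triton X-100 was preincubated with compounds for 15 min at room temperature. Nitrocefin was then added from an 800 uM solution, and hydrolysis was followed at 480 nm.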
Sm TGR block: blocks Schistosoma mansoni thioredoxin glutathione reductase; Q962Y6; purified TGR, DTNB reduction, TNB absorbance 405 nm; Potency, µM (doses to about 114 µM), usual class: inhibitors; hit rate 3% among 360,000; AID 485364; also: nearly all actives have a fitted effect of over 60% in size
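TGR 20 nM + NADPH 100 uM (dispensed conc.), cpd preinc 15 min RT; start with NADPH (500 uM addition) then DTNB (15 mM addition). Kinetic TNB absorbance, 405 nm filter. Four-parameter Hill fit across titration.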
Numbers stand for hits; . = inactive; ? = inconclusive; / = no result given; [ ] = dose if it differs, or a comment. Sampled rows, rich in hits. Any-hit rate of the full collection: about 12%. Unless noted, calls follow the shape of the dose curve; as a rule, active = well fitted curve in the direction sought with a large enough effect; inconclusive = small, poorly fitted or top-dose-only effect, or another doubt; inactive = no such curve, though single readings can be large; an effect the other way counts as inactive or inconclusive.

SMILES	AmpC no deterg	Pf growth 96h	Pf growth 48h	SARS PLpro yeast	AmpC inh detg	Sm TGR block
COc1ccc(N(CC(=O)NC2CCS(=O)(=O)C2)S(=O)(=O)c2ccc(Cl)c(Cl)c2)cc1 (stereo unspecified)	.	.	.	.	.	.
Cc1nnc2sc(SCc3ccccc3)nn2c1=O	.	?	10µM	.	.	.
C=CCOC(=O)C1=C[C@@H](c2ccccc2)[C@H](CCCO)[C@@H](OCC)O1	.	.	.	.	.	.
Cc1ccc(S(=O)(=O)C(C#N)=C2N(C)c3ccccc3N2C)cc1	.	?	.	.	.	.
COc1ccc(C=NCC2OCCc3ccccc32)cc1OC (stereo unspecified)	.	.	.	.	?	.
CN(C)CCCN1c2ccccc2CCc2ccc(Cl)cc21	.	?	13.1µM	.	.	.
O=C(c1cccs1)N1CCC(Cc2ccccc2)CC1	.	.	8.3µM	.	.	.
CCOC(=O)C1=NN(c2ccccc2C)C2=NC(C)=C(C(=O)OC)C(c3cccs3)N12 (stereo unspecified)	.	?	.	.	?	.
CC/C=C\C/C=C\C/C=C\CCCCCCCC(=O)O	.	?	?	/	?	35µM
COC(=O)C1C(O)C(C)C(O)C(C)/C=C\C=C(/C)C(=O)Nc2c(C)c(OC(C)=O)c3c(c2O)C(=O)C(C)=C2OCOC(=C23)/C(C)=C/C(C)(O)C(O)C(C)C1O (stereo unspecified)	.	9.3µM	12µM	.	.	.
COc1ccc(-c2nc(CS(=O)CC(=O)NC3CCCCCC3)c(C)o2)cc1 (stereo unspecified)	.	.	.	.	?	40µM
CCOc1ccc(N(CC(=O)N/N=C(\C)c2cccc(NC(C)=O)c2)S(=O)(=O)c2ccccc2)cc1	.	.	.[0.00184 µM]	.	.	.
CCN1C(=O)c2ccccc2S(=O)c2ccc(C(=O)NCc3ccc(Cl)cc3)cc21 (stereo unspecified)	/	/	/	/	.	.
CCc1ccc(NC(=O)Cn2c(=O)n(CCCC(=O)NCCc3ccc(OC)c(OC)c3)c(=O)c3ccccc32)cc1	/	/	/	/	.	.
CN(CCCN1c2ccccc2CCc2ccccc21)CC(=O)c1ccc(Cl)cc1	/	15.1µM	.	/	/	/
O=C(O)c1ccc2c(c1)C(=O)N(Cc1ccccc1)C2=O	.	/	.	.	.	.
C[N+](C)(C)CCCCCCC(=O)/C=N/O	.	.	.	.	.	.
COc1ccc(CNC(=O)c2cccn2-c2nnc(N3CCCC3)s2)c(OC)c1	/	/	/	/	.	.
COc1ccc(NC(=O)CN(C)C(=O)c2ccc3c(c2)OCCO3)cc1	.	.	.	.	?	.
CN(Cc1ccccc1)c1ccc(C(=O)O)cc1[N+](=O)[O-]	.	?	.	.	.	.
Cc1cc2cc(CN(Cc3cccs3)S(=O)(=O)c3ccc4c(c3)OCCO4)c(=O)[nH]c2cc1C	.	?	.	.	?	.
Cc1nnc2sc(SCC(=O)Nc3nccs3)nn2c1=O	.	1.7µM	?	.	?	?
C/C=C\C=C\C(=O)N1CC2(CC(c3cccc(NC(=O)CC)c3)=NO2)C[C@H]1C(N)=O (stereo partly specified)	.	.	.	.	.	2.5µM
Oc1ccccc1-c1nc2cnccn2c1Nc1ccc(Cl)cc1	/	/	/	/	.	.
CCOc1ccc(C(=O)NC(=S)Nc2ccc(NC(=O)CC)cc2)cc1[N+](=O)[O-]	.	.	.	.	?	.
SMILES	AmpC no deterg	Pf growth 96h	Pf growth 48h	SARS PLpro yeast	AmpC inh detg	Sm TGR block
NC(=O)C1CCN(C(=O)c2ccc(OCC(=O)Nc3cccc(C(F)(F)F)c3)cc2)CC1	.	.	.	.	.	.
COc1ccc(NC(=O)c2cccc3c(=O)c4c([nH]c23)CCCC4)cc1	/	/	/	/	.	.
Cc1ccc(Nc2nnc(-c3ccc(C)c(S(=O)(=O)N4CCN(C)CC4)c3)c3ccccc23)c(C)c1	/	/	/	/	.	.
NC(=O)C1CCN(CC(=O)Nc2cccc(C(=O)Nc3cccc(C(F)(F)F)c3)c2)CC1	.	?	1.2µM	.	.	.
FC(F)(F)c1cccc(Sc2nc(-c3ccccc3)nnc2C(F)(F)F)c1	.	?	12µM	.	.	.
C=C1C(=O)C=C[C@]2(C)C[C@@H]3OC(=O)[C@](C)(O)[C@H]3C[C@@H]12	.	15µM	12µM	.	.	.
COc1ccc(-c2nn(CCC#N)cc2C=C(C#N)C#N)cc1	.	.	.	.	.	25µM
Cc1nnc(NC(=O)CSc2nc3[nH]ncc3c(=O)[nH]2)s1	.	.	.	.	.	45µM
COc1ccc(CNc2ccccc2)cc1Br	.	?	.	.	.	.
C/C=C\C=C\C(=O)Nc1cccc(C2=NOC3(C2)C[C@H](C(N)=O)N(C(=O)c2ccccc2C(=O)c2ccccc2)C3)c1 (stereo partly specified)	.	?	?	.	.	3.2µM
Cc1occc1C(=O)N/N=C/C(Br)=C\c1ccccc1	.	1.3µM	.	.	.	.
CC(C)C(C)NC(=O)CSc1nc2scc(-c3ccco3)c2c(=O)n1-c1ccccc1 (stereo unspecified)	.	/	12µM	.	.	25µM
CN(Cc1cnn(Cc2ccccc2)c1)C(=O)c1cccc(S(=O)(=O)N2CCOCC2)c1	.	?	.	.	.	.
COc1cc(C=NCC2OCCc3ccccc32)cc(OC)c1 (stereo unspecified)	.	9.3µM	.	.	.	.
CCOC(=O)c1ccc(Nc2ncccc2[N+](=O)[O-])cc1	.	0.59µM	.	.	.	.
Cc1ccc(S(=O)(=O)/N=C2/NC(=O)/C(=C\c3cc(Br)cc(Br)c3O)S2)cc1	.	.	.	.	.	28µM
CCOc1ccc(OCCCC(=O)Nc2nc3ccccc3[nH]2)cc1	.	.	.	.	.	.
COc1ccc(NC(=O)CCNC(=O)c2ccco2)c(OC)c1	.	.	.	.	.	?
C=CCOC(=O)C1=C[C@@H](c2ccc(C(F)(F)F)cc2)[C@H](CCCO)[C@@H](OCC)O1	.	2.08µM	1.17µM	.	.	.
O=C1C2C3C=CC(CC3)C2C(=O)N1c1cccc(Br)c1 (stereo unspecified)	.	.	.	/	.	.
CN1C(CC(=O)c2ccccc2)CCCC1CC(O)c1ccccc1 (stereo unspecified)	.	/	?	.	.	.
COc1ccc(-c2cc(OC(=O)c3ccccc3C)c3c(C)oc(C)c3c(=O)c2)cc1	/	/	/	/	.	?

From PubChem
